In the library only some 3.8% were active in any assay of this set; here they are far more common.
ELG1 repair inh – inhibitors of ELG1-dependent DNA repair in HEK293T cells. HEK293T ELG1-luciferase reporter, luminescence, 16 h; DNA damage induced by 5-fluorouridine. Potency, µM (top dose mostly 46.1 µM), usual class: inhibitors. actives 2.3% (n = 330,000); further: nearly all actives have a fitted effect of over 55% in size
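5-Fluorouridine DNA damage + compound/DMSO, 2,000 cells/well, 16 h, 37 °C/5% CO2. ONE-Glo, 30 min RT, luminescence. Readout = decrease in reporter signal.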
mIDH1 inhibitor – inhibitors of human mutant IDH1 R132H; O75874; IDH1-R132H enzyme, NADPH consumption, diaphorase/resazurin fluorescence; Potency, µM (titrated, usually from 76.6 µM), actives largely listed as inhibitors; actives 0.093% (n = 390,000); further: nearly all actives have a fitted effect of over 65% in size
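IDH1-R132H (0.5 ug/mL) preincubated 30 min with compound, then NADPH (0.016 mM) and alpha-KG (2 mM) added; 80 min at RT, pH 7.5. Remaining NADPH coupled via diaphorase/resazurin to fluorescence (540/590 nm); concentration-response curves normalized to no-enzyme control.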
Nrf2 ARE act – Nrf2 pathway activation; actives 0.31% (n = 410,000); Potency, µM (titrated, usually from 46.1 µM), usual class: activators; AREc32 ARE-luciferase reporter (MCF7-derived line), luminescence, 24 h; AID 624171; further: nearly all actives have a fitted effect of over 65% in size
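ARE activation measured as luciferase luminescence (Steady-Glo, 30 min RT) in AREc32_Fluc cells after 24 hr compound exposure at 37 deg C, 5% CO2; cells seeded overnight at 1000/well in OPTI-MEM, 5% FBS.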
A549 tox-1 – kills or reduces viability of A549 cells in Nrf2 counter-screen; A549 ARE-Fluc cells, CellTiter-Fluor viability, 18-24 h; Potency, µM (highest dose often 46 µM), hits mostly inhibitors; actives 0.16% (n = 390,000)
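Cytotoxicity counterscreen: CellTiter-Fluor fluorescence was measured in A549 ARE_Fluc cells after 18-24 h of compound exposure in a concentration series. The subsequent BugLite luminescent read reports ARE-luciferase activity.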
Nrf2 inh – blocks Nrf2 signaling; AID 504444; actives 2.1% (n = 360,000); Potency, µM (titrated, usually from 46 µM), most hits filed as inhibitors; A549 ARE-Fluc reporter, luciferase luminescence, 18-24 h; further: nearly all actives have a fitted effect of over 60% in size
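In this cell-based qHTS, ARE-driven firefly luciferase in A549 cells reports Nrf2 activity; the luminescent signal after BugLite lysis is the measured value, with a prior CellTiter-Fluor read for cell health.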
FLuc counter 3 – firefly luciferase inhibition, Nrf2 hit validation. shares compounds with Nrf2 inh. purified firefly luciferase, luminescence inhibition. Potency, µM (series often up to 57.5 µM), usual class: inhibitors. actives 4% (n = 1,400); further: nearly all actives have a fitted effect of over 65% in size
Target sequence (P08659 whole entry, looked up): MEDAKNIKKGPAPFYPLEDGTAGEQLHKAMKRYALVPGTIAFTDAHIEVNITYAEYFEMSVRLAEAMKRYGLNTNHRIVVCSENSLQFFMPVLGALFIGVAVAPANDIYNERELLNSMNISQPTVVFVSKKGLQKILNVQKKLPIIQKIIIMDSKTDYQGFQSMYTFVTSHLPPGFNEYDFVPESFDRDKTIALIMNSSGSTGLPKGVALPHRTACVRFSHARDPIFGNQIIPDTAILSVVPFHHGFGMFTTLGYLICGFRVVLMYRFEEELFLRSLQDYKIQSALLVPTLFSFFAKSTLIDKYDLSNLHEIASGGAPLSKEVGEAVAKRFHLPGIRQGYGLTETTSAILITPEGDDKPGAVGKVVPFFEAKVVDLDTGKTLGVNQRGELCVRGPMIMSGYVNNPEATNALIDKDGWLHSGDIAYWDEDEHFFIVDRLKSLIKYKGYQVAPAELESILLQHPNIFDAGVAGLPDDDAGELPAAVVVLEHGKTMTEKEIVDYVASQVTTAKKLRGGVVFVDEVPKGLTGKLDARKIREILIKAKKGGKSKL
A549 tox-2 – counter-screen for Nrf2 inhibitors: cytotoxicity in A549 ARE cells; Potency, µM (titrated, usually from 46.1 µM), most hits filed as inhibitors; A549 ARE-Fluc cells, cytotoxicity counterscreen; shares compounds with Nrf2 inh; actives 2% (n = 1,400); AID 720523;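 further: cells exposed to compounds for 18 to 24 hours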
Nrf2 ARE inh – reduces Nrf2 ARE reporter signal in A549 cells; shares compounds with Nrf2 inh; AID 720524; Potency, µM (highest dose often 46.1 µM), hits mostly inhibitors; A549 ARE-firefly luciferase reporter, luminescence; actives 74% (n = 1,400); further: nearly all actives have a fitted effect of over 65% in size
Of the large screens only hits and unclear results are named; the others gave an inactive call (follow-up assays come after a bar, where shown). The call rests on the fitted dose curve; in most records, active means well fitted curve in the direction sought with a large enough effect; inconclusive means small, poorly fitted or top-dose-only effect, or another doubt; inactive means no such curve, though single readings can be large; an effect the other way counts as inactive or inconclusive.

Cc1ccc(F)cc1NC(=O)CSc1nc(-c2cccs2)cc(C(F)(F)F)n1	none (no result: ELG1 repair inh)
Cc1ccc2cccc(NC(=O)c3ccc(-c4cccc([N+](=O)[O-])c4)o3)c2n1	none (no result: ELG1 repair inh)
Cn1c(=O)c2sccc2n2c(CCCC(=O)Nc3ccc(Oc4ccc(Cl)cc4)cc3)nnc12	none (no result: ELG1 repair inh)
COC(=O)c1c(C)oc2ccc(N(C(=O)c3ccncc3)S(=O)(=O)c3ccc(OC)cc3)cc12	A549 tox-1 inconclusive, Nrf2 inh 0.82µM (no result: ELG1 repair inh) | FLuc counter 3 inactive | A549 tox-2 inactive | Nrf2 ARE inh 14.6µM
Cc1cccc(N2CCN(C(=O)c3oc(=O)c4ccccc4c3-c3ccccc3)CC2C)c1 (stereo not drawn)	none (no result: ELG1 repair inh)
CCC(=O)N1CCc2cc(S(=O)(=O)NCCC(=O)Nc3ccc(OC)c(Cl)c3)ccc21	none (no result: ELG1 repair inh)
CCCC(=O)NC(c1ccccc1OC)c1ccc2cccnc2c1O (stereo not drawn)	ELG1 repair inh 4.1µM, A549 tox-1 inconclusive, Nrf2 inh 7.3µM | FLuc counter 3 inactive | A549 tox-2 inactive | Nrf2 ARE inh 9.2µM
CCCC(=O)NC(c1cccs1)c1cc(Cl)c2cccnc2c1O (stereo not drawn)	Nrf2 inh 5.2µM | FLuc counter 3 inactive | A549 tox-2 inactive | Nrf2 ARE inh 7.3µM
COc1ccc(-c2nnn(Cc3ccccc3)n2)cc1OC	none
O=C(Nc1nc(-c2ccccc2)cs1)c1ccc(N2CCOCC2)c([N+](=O)[O-])c1	ELG1 repair inh 3.7µM, A549 tox-1 inconclusive, Nrf2 inh 4.6µM | FLuc counter 3 inconclusive | A549 tox-2 inconclusive | Nrf2 ARE inh 7.3µM
COc1ccccc1NC(=S)NCc1ccccc1Cl	none
Cc1ccc(NC(=O)c2oc3ccc(S(=O)(=O)N4CCC5(CC4)OCCO5)cc3c2C)cc1Cl	none (no result: ELG1 repair inh, Nrf2 inh)
N/C(=N\OC(=O)c1ccc(F)cc1)c1ccccc1	ELG1 repair inh inconclusive, Nrf2 ARE act inconclusive, Nrf2 inh inconclusive
Cc1cc2c(s1)c1cnn(Cc3ccc(C(C)(C)C)cc3)c(=O)c1n2C	none (no result: ELG1 repair inh, mIDH1 inhibitor, Nrf2 ARE act)
CCOc1ccc(S(=O)(=O)N(C(=O)c2ccncc2)c2ccc3oc(C)c(C(=O)OC)c3c2)cc1	A549 tox-1 inconclusive, Nrf2 inh 0.651µM (no result: ELG1 repair inh) | FLuc counter 3 inactive | A549 tox-2 inactive | Nrf2 ARE inh inactive
O=C(Nc1ccc(-c2csc(Nc3ccccc3)n2)cc1)c1cccc(C(F)(F)F)c1	ELG1 repair inh inconclusive, Nrf2 inh 9.2µM | FLuc counter 3 inactive | A549 tox-2 inactive | Nrf2 ARE inh 15µM
CCc1cccc(CC)c1N(COC)C(=O)Cn1c(CC)nc2ccccc21	A549 tox-1 inconclusive, Nrf2 inh inconclusive (no result: ELG1 repair inh, mIDH1 inhibitor)
O=C(COc1cc(O)c2c(=O)c3ccccc3oc2c1)OCc1ccccc1	none
Cc1ccc(C2CN(C)C3(C(=O)Nc4ccccc43)C23COc2ccccc2C3=O)cc1 (stereo not drawn)	Nrf2 inh inconclusive
Cc1ccc(-c2csc(NC(=O)c3cccc([N+](=O)[O-])c3)n2)cc1	Nrf2 inh inconclusive | FLuc counter 3 inactive | A549 tox-2 inactive | Nrf2 ARE inh 1.5µM
CCOc1cc(S(=O)(=O)N2CCC(Cc3ccccc3)CC2)c(OCC)cc1-n1cnnn1	ELG1 repair inh inconclusive
O=C(Nc1nccs1)c1ccc(-c2cccc([N+](=O)[O-])c2)o1	ELG1 repair inh inconclusive, Nrf2 inh inconclusive
CC(C)c1ccc(-c2nnn(CCC(=O)O)n2)cc1	Nrf2 inh 0.33µM | FLuc counter 3 11µM | A549 tox-2 inactive | Nrf2 ARE inh 0.82µM

Assay outcomes deposited in PubChem BioAssay by National Center for Advancing Translational Sciences (NCATS).
